A selection: hits, their analogues and other compounds. The true share with any hit is near 7.3%.
HCMV antiviral: inhibitors of human cytomegalovirus; HFF cells, HCMV-luciferase reporter, 72 h; active compounds read low; activity change, negative = inhibition, % at 57.5 µM; 410,000 compounds, 4.5% hits; in the data active = activity change below about -60%; inconclusive = no clear call, values can overlap the other calls; inactive = above about -39%
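Two-dose cell screen: HFF monolayers treated with compounds and infected with luciferase-expressing HCMV at 1 PFU/cell, 72 h at 37C, then lysed for luciferase measurement.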
FMDV inh: antivirals against foot and mouth disease virus. FMDV antiviral cell-based qHTS. Potency, µM (doses to about 57.9 µM), without a hit: at the highest dose activity change, negative = inhibition, actives largely listed as inhibitors. 410,000 compounds, 1.2% hits. AID 1159524; calls by dose curve; tested in HEK293T cells; note: read-out not given here; potency is the fitted concentration of half-maximal effect; nearly all actives have a fitted effect of over 45% in size
Vaccinia mCherry: vaccinia inhibition (mCherry reporter) | Vaccinia virus mCherry reporter infection, fluorescence | Potency, µM (highest dose often 36.5 µM), for inactives: at the highest dose activity change, negative = inhibition, actives largely listed as inhibitors | 310,000 compounds, 0.63% hits; calls by dose curve; tested in A549 cells; note: potency is the fitted concentration of half-maximal effect; nearly all actives have a fitted effect of over 35% in size
VACV Venus inh: inhibitors of vaccinia virus (Venus reporter). Vaccinia virus Venus reporter expression, fluorescence. Potency, µM (top dose mostly 36.5 µM), for the others: at the top dose activity change, negative = inhibition, usual class: inhibitors. 330,000 compounds, 0.46% hits. AID 720580; calls by dose curve; tested in A549 cells; note: potency is the fitted concentration of half-maximal effect; nearly all actives have a fitted effect of over 30% in size
HCV inh: HCV inhibition. Potency, µM (doses to about 41.8 µM), for inactives: at the highest dose activity change, negative = inhibition, most hits filed as inhibitors. AID 651820. 340,000 compounds, 3.4% hits. Huh7.5.1 HCVcc-Cre infection, luciferase reporter, 44 h; active = well fitted inhibition curve with a large enough effect; inconclusive = small, poorly fitted or top-dose-only effect, or another doubt; inactive = no such curve, though single readings can be large or run the other way; note: potency is the fitted concentration of half-maximal effect
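Infectious HCVcc-Cre (~0.5 moi) was added to cells just after compound, with cells seeded 4 h earlier at 1,000 per well. Luciferase activity after 44 h culture reported infection; substrate was incubated 15 min at room temperature before reading.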
Starred values were filed as active, the others as inactive; i = inactive; ? = inconclusive; . = not tested or not shown; ! = not confirmed by another sample; [ ] = another dose, or the depositor's remark. % is set by controls: 0 for no effect and ±100 for the full control effect.

SMILES	HCMV antiviral	FMDV inh	Vaccinia mCherry	VACV Venus inh	HCV inh
Nc1ccc(C(Cc2ccnc3ccccc23)Cc2ccnc3ccccc23)cc1	.	.	-14%	-11%	.
CCN1CCN(CC(=O)c2ccc(C)cc2)CC1	-67*	-11%	.	.	9%
CC(C)(C)OC(=O)NCCCCc1cn(CC(=O)N2CCN(C(=O)OC(C)(C)C)CC2)nn1	-80*	-24%	-22%	-10%	-2%[8.37 µM]
O=[N+]([O-])c1nn(-c2ccc3c(c2)OCCO3)n(O)c1=Nc1ccccc1	-95*	7.9µM*	-14%	-10%	?
CCCCc1ccc(S(=O)(=O)N[C@H]2CC[C@@]34CCCN3C(=O)CCC[C@H]4[C@H]2Cc2ccccc2)cc1	-31	.	.	.	.
CN(C)CCN(Cc1cc2cc3c(cc2[nH]c1=O)OCCO3)C(=S)NCC1CCCO1 (configuration not stated)	6	5%	-29%	-24%	12%
Clc1nc(-c2ccccn2)nc2scc(-c3ccccc3)c12	-66*	?	-8%	-15%	?
O=C(Cn1nc(CNc2ccc(Br)cc2)[n+]2c1CCCCC2)c1ccc([N+](=O)[O-])cc1	-92*	-12%	-19%	-15%	-6%
Cc1c(P(=S)(c2ccccc2)c2ccccc2)[n+]2ccccc2n1C	-64*	-18%	.	.	?
COc1ccc(CCn2c(C)c(C(C)=O)c(C(C)=O)c2C)cc1OC	4	-14%	-12%	-14%	23%
C[C@H]1COc2cccc(N3CCCC3)c2S(=O)(=O)N1	-16	.	.	.	.
Cc1cc(C(=O)Nn2c(-c3ccc(Br)cc3)nc3ccccc3c2=O)ccc1[N+](=O)[O-]	-75*	?	i	-22%	-9%
N#C/C(=N\Nc1ccc(Cl)c(Cl)c1)C(=O)C1CC1	-100*	-9%	-29%	?	?
COc1cccc(C(C2=C(O)CC(C)(C)CC2=O)C2C(=O)CC(C)(C)CC2=O)c1 (configuration not stated)	-65*	-13%	-14%	-13%	4%
CC(=O)c1ccc(-c2ccc(C(=O)N(C)Cc3nc4ccccc4c(=O)[nH]3)o2)cc1	-30	22µM*	.	.	7.1µM*
CCCN1CNc2c(c(=O)[nH]c(=S)n2CCc2ccc(Cl)c(Cl)c2)C1	.	.	i	-14%	.
COc1ccc2ccccc2c1CNC(C)c1ccccc1 (configuration not stated)	-11	-17%	.	.	5.6µM*
CN(C)C(=O)[C@@H]1C[C@@H](Sc2nc3ccccc3[nH]2)CN1Cc1ccnc2ccccc12	.	11%	-3%	0%	.
COCC(=O)N1CCC(Oc2ccc(C(=O)N3CCCCCCC3)cc2)CC1	7	18%	i	-11%	4%
COc1ccccc1NC(=O)CSc1ncc2c(n1)-c1ccccc1N(Cc1ccccc1C)S2(=O)=O	8	0%	9%	14%	.
CCNC(=S)Nc1cc2oc3ccccc3c2cc1OC	0	2%	?	?	22µM*
Cc1ccc(-n2nnnc2CNC(=O)c2ccc(F)cc2)cc1C	4	2%	-11%	-3%	.
Cc1ccc2oc3c(c(=O)c2c1)C(c1cccc(O)c1)N(Cc1ccccc1Cl)C3=O (configuration not stated)	-74*	21%	-8%	-4%	.
Cc1nn(-c2ccccc2Cl)c(Cl)c1/C=N/Nc1cccc(C(=O)O)c1	151	7.1µM*	-3%	-19%	29%
CN(C)CCCNc1c2c(nc3ccccc13)CCC2	-95*	-9%	.	.	?
SMILES	HCMV antiviral	FMDV inh	Vaccinia mCherry	VACV Venus inh	HCV inh
CCC1C(=O)NCCN1Cc1ccc2c(c1)CN(Cc1cc(OC)ccc1OC)CCO2 (configuration not stated)	.	-14%	0%	19%	.
O=C1C(Br)=C(c2ccccc2)C(c2ccccc2)=C1c1ccccc1	.	3.5µM*	-7%	-10%	6.3µM*
Cc1cc(SCC(=O)Nc2ccc(C(F)(F)F)cc2)nc(=O)[nH]1	-20	?	-10%	-9%	.
CCC(C)NC(=S)Nc1ccc(C(=O)OC)cc1 (configuration not stated)	-85*	19%	-4%	-5%	?
Oc1ccc(C[C@H]2CNC(=S)N2CC2CCCN2C[C@H](Cc2ccccc2)N2C[C@H](Cc3ccc(O)cc3)N(CC3CCCCC3)C2=S)cc1 (some centres not stated)	-85*	-20%	-21%	-26%	.
CCOc1cc(-c2ccc(OC(=O)c3ccc(Cl)cc3)c(OC)c2)cc(=O)c2c(C)oc(C)c12	23	?	-7%	-7%	.
CCOC(=O)/C(=C/c1c(C)n(C)c2ccc([N+](=O)[O-])cc12)C(C)=O	-85*	13µM*	i	-6%	?
CCCCOC(=O)c1c(C)oc2c1cc(NS(=O)(=O)c1cc(OC)ccc1OC)c1ccccc12	32	8%	1%	-8%	.
O=C(C/C=N/OCc1ccc(Cl)cc1Cl)c1ccc(Cl)cc1	-6	14%	.	.	13%
Cc1cccc(N2CCN(C3(c4ccccc4)C(=O)c4ccccc4C3=O)CC2C)c1 (configuration not stated)	-8	?	-9%	0%	.
COC(=O)c1scc(-c2ccc(C)cc2)c1S(=O)(=O)N1CCN(c2cccc(Cl)c2)CC1	-29	-30%	-6%	7%	.
CSc1ccc(/C=C/c2ccnc3ccccc23)cc1	.	.	-6%	4%	.
O=C(CN(CC(=O)Nc1ccc(F)cc1)CC(=O)Nc1ccc(F)cc1)Nc1ccc(F)cc1	52	.	.	.	.
COC(=O)c1scc(-c2ccc(C)cc2)c1S(=O)(=O)Nc1cc(C)c(Cl)cc1OC	-28	-1%	-12%	5%	.
COc1ccc(-c2nn(-c3ccccc3)cc2/C=N/N2C(=O)CSC2=S)cc1	-96*	35%	.	.	?
CC(C)C(=O)N1CCN(c2ccccc2NC(=O)c2ccc([N+](=O)[O-])o2)CC1	-73*	0%	11µM*	?	?
O=C(c1cnccn1)N1CCC[C@@]2(CCN(c3ccccn3)C2)C1	.	6%	.	.	.
Cc1ccc2c(c1)C1CN(C)CCC1N2C(=S)NC(=O)c1ccc(Br)cc1 (configuration not stated)	-62*	?	.	.	-21%
O=C(CCSCc1ccccc1Cl)N1CCN(c2ccc(F)cc2)CC1	-64*	3%	-16%	-14%	.

Assay outcomes as filed in PubChem.
